Screening results as filed in PubChem.
Sampled rows, rich in hits. Any-hit rate of the full collection: about 18%.
TDP1 cell noCPT: qHTS for Inhibitors of human tyrosyl-DNA phosphodiesterase 1 (TDP1): qHTS in cells in absence of CPT; hit rate 15% among 420,000; DT40 Tdp1-/- hTDP1 cells, no CPT, ATP luminescence, 48 h; AID 686978, 2013; Potency, µM (doses to about 46.2 µM), without a hit: at the top dose activity change, negative = growth inhibition, hits mostly inhibitors; further: nearly all actives have a fitted effect of over 55% in size
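Readout: luminescence from CellTiter-Glo after 30 min in the dark at RT. Cells: DT40 Tdp1-/- with stable hTDP1, 400/well. Exposure: compounds alone, ≥48 hr, 37 °C.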
DT40 TDP1 CPT: growth inhibition of DT40 Tdp1-/-;hTDP1 cells with camptothecin (screen for TDP1 inhibitors). Potency, µM (highest dose often 46.2 µM), for inactives: at the highest dose activity change, negative = growth inhibition, actives largely listed as inhibitors. chicken DT40 Tdp1-/-;hTDP1 cells + 20 nM CPT, ATP luminescence, 48 h. AID 686979. hit rate 12% among 420,000; further: nearly all actives have a fitted effect of over 55% in size
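Chicken DT40 Tdp1-/- cells complemented with human TDP1, 400 cells/well, exposed to compounds plus 20 nM camptothecin for at least 48 h at 37 C; viability read as ATP content by CellTiter-Glo luminescence.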
TDP1 block: inhibitors of human tyrosyl-DNA phosphodiesterase TDP1; Q9NUW8; recombinant TDP1, AlphaScreen DNA substrate cleavage; Potency, µM (doses to about 130 µM), for inactives: at the highest dose activity change, negative = inhibition, hits mostly inhibitors; hit rate 0.28% among 350,000; further: nearly all actives have a fitted effect of over 40% in size
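Enzyme-compound mixtures sat 15 min at room temperature, followed by a 5 min reaction with 15 nM final substrate and 10 min with AlphaScreen beads. Recombinant human Tdp1 was used at 1 nM final.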
PLK1 PBD inh: blocks phosphopeptide binding to human PLK1 polo-box domain; Plk1 PBD binding of FITC phosphopeptide, fluorescence polarization; P53350; Potency, µM, inactives show max response, negative = inhibition, actives largely listed as inhibitors; hit rate 2.8% among 360,000; further: series mostly up to about 57 µM; nearly all actives have a fitted effect of over 65% in size
VDR inhibitor: vitamin D3 receptor (human) inhibition | P11473 | Potency, µM, inactives show max response, negative = inhibition, usual class: inhibitors | hit rate 0.93% among 400,000 | VDR-SRC2-3 peptide fluorescence polarization, 2 h
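Signal is fluorescence polarization, reporting how far test compounds block the interaction of VDR with the SRC2-3 coregulator peptide after a 2 h room-temperature incubation.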
GCN5L2 inh: GCN5L2 (KAT2A) acetyltransferase inhibition; Q92830; GCN5L2 HAT assay, ThioGlo1 CoA-SH fluorescence; Potency, µM (top dose mostly 58.9 µM), for the others: at the top dose activity change, negative = inhibition, usual class: inhibitors; hit rate 0.21% among 390,000
Target sequence (Q92830 whole entry, looked up): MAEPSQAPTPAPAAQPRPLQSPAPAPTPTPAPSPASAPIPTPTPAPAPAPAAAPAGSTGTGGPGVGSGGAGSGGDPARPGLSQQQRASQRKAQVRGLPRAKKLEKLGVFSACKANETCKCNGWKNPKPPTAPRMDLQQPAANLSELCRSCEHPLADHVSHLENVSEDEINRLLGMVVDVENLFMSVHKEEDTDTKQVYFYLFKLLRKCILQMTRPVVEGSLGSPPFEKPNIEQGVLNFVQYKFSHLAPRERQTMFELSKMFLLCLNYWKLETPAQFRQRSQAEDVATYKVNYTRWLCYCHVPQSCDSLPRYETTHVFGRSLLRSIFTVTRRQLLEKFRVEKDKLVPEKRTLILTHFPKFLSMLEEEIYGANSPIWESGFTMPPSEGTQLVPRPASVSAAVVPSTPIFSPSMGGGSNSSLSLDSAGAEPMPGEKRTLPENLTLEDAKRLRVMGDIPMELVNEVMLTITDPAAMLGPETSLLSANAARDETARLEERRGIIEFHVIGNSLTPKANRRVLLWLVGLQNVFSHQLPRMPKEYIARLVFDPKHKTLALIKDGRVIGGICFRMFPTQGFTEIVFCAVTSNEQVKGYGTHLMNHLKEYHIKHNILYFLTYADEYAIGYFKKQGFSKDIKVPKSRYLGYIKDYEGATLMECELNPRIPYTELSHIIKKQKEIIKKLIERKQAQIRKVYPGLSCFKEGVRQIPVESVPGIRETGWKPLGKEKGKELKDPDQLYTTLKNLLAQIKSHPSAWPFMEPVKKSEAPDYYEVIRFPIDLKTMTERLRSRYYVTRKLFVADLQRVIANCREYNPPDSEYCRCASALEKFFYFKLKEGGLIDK
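Enzyme at 20nM final was mixed with library compounds for 15 min at room temperature. Peptide H3(1-25) at 75uM, acetyl-CoA at 70uM and ThioGlo1 at 50uM were then added. Plates were read immediately and after 20 min (Ex340nm/Em540nm).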
* hit, by the source's call; [ ] = dose if it differs, or a comment. The call rests on the fitted dose curve; in most records, active means well fitted curve in the direction sought with a large enough effect; inconclusive means small, poorly fitted or top-dose-only effect, or another doubt; inactive means no such curve, though single readings can be large; an effect the other way counts as inactive or inconclusive. On the % scale 0 is the no-effect control and ±100 the full control effect; potency means the concentration at half of the fitted maximal effect.

CCOC(=O)c1cnc(SC)nc1Sc1cc(Cl)ccc1Cl was read as TDP1 cell noCPT 18.4µM*, DT40 TDP1 CPT 20.6µM*, TDP1 block 1.0%, PLK1 PBD inh -5.7%, VDR inhibitor 12.3% and GCN5L2 inh 15.7%.
COc1ccc(NC(=O)c2c(C)oc3ccc(O)c(CN4CCOCC4)c23)cc1 was read as TDP1 cell noCPT 3.2%, DT40 TDP1 CPT -20.5%, TDP1 block -2.5%, VDR inhibitor 0.2% and GCN5L2 inh -5.3%.
O=C(Nc1cccc(Cn2cccn2)c1)c1cc2c(s1)CCCC2 was read as TDP1 cell noCPT 11.2µM*, DT40 TDP1 CPT inconclusive, TDP1 block -4.3%, PLK1 PBD inh -2.6%, VDR inhibitor 11.3% and GCN5L2 inh -24.3%.
COC(=O)c1ccccc1NC(=O)CSc1nc2ccccc2nc1Cc1ccc(F)cc1 was read as TDP1 cell noCPT -6.5%, DT40 TDP1 CPT -14.7%, TDP1 block 5.4%, VDR inhibitor 11.1% and GCN5L2 inh -4.5%.
COc1ccccc1OCCCSc1nc(-c2ccc(C(C)(C)C)cc2)nc2cc(=O)[nH]n12 was read as TDP1 cell noCPT inconclusive, DT40 TDP1 CPT -100.5%, TDP1 block 5.3%, VDR inhibitor 15.6% and GCN5L2 inh -14.1%.
`CCCOc1cccc(C(=O)NCCNC(=O)c2ccc(C)nc2)c1` gave TDP1 cell noCPT -6.2%, DT40 TDP1 CPT 3.8%, TDP1 block -0.9%, PLK1 PBD inh -4.4%, VDR inhibitor -9.8% and GCN5L2 inh -1.8%.
`CN(C)c1ccc(/C=N/NC(=O)CCc2nc3ccccc3[nH]2)cc1` gave TDP1 cell noCPT -6.4%, DT40 TDP1 CPT 1.7%, TDP1 block 0.0%, PLK1 PBD inh -2.3%, VDR inhibitor -5.1% and GCN5L2 inh -0.9%.
Screening CN(Cc1ccccc1)C(=O)c1[nH]cnc1C(=O)N[C@@H](CCCCNC(=O)OC(C)(C)C)C(=O)OC(C)(C)C returned TDP1 cell noCPT inconclusive, DT40 TDP1 CPT 16.4µM*, TDP1 block 6.4%, PLK1 PBD inh 2.5%, VDR inhibitor 4.8% and GCN5L2 inh -12.6%.
`Cc1ccc(NC(=O)NCCc2c(C)nn(C)c2C)cc1Cl` gave TDP1 cell noCPT 23.1µM*, DT40 TDP1 CPT inconclusive, TDP1 block -1.2%, VDR inhibitor 5.8% and GCN5L2 inh 4.0%.
CCOC(=O)C1=Nc2ccccc2C1=[N+]=[N-] was read as TDP1 cell noCPT 7.31µM*, DT40 TDP1 CPT 4.61µM*, TDP1 block 0.0%, PLK1 PBD inh -9.5%, VDR inhibitor inconclusive and GCN5L2 inh -21.1%.
Screening Cc1cccc(NC(=O)c2sc(Cl)nc2-c2ccccc2)c1 returned TDP1 cell noCPT 18.4µM*, DT40 TDP1 CPT inconclusive, TDP1 block 4.9%, PLK1 PBD inh -3.3%, VDR inhibitor -6.3% and GCN5L2 inh 2.0%.
For CCn1c(SCC(=O)N2CCOCC2)nnc1C(C)NC(=O)c1ccccc1 (configuration not stated) the results were TDP1 cell noCPT -3.5%, DT40 TDP1 CPT -1.7%, TDP1 block 2.0%, PLK1 PBD inh -8.5%, VDR inhibitor 0.0% and GCN5L2 inh 2.7%.
For CCOc1ccc2[nH]c(=O)c(CN(Cc3cccs3)Cc3nnnn3C(C)(C)CC)cc2c1 the results were TDP1 cell noCPT 15.8µM*, DT40 TDP1 CPT 16.4µM*, TDP1 block 2.1%, PLK1 PBD inh -6.3%, VDR inhibitor 9.8% and GCN5L2 inh -18.5%.
`COc1ccccc1C(=O)NC(=O)CSc1nnnn1C` gave TDP1 cell noCPT 3.0%, DT40 TDP1 CPT -20.5%, TDP1 block -2.0%, PLK1 PBD inh -2.3%, VDR inhibitor 8.6% and GCN5L2 inh 0.4%.
`CCN(Cc1ccccc1)C(=O)c1cnn(-c2ccc(F)cc2)c1-n1cccc1` gave TDP1 block 5.6%, VDR inhibitor 3.6% and GCN5L2 inh -2.0%.
For COc1ccc(Nc2nc3ccc(C)cn3c(=O)c2/C=N/O)cc1 the results were TDP1 cell noCPT 6.51µM*, DT40 TDP1 CPT 5.8µM*, TDP1 block -5.1%, PLK1 PBD inh -0.1%, VDR inhibitor -4.2% and GCN5L2 inh -10.9%.
Screening COc1ccc(C(=O)N2CCC(n3c(C)nc4cc(F)ccc43)CC2)cc1OC returned TDP1 cell noCPT -14.8%, DT40 TDP1 CPT -13.6%, TDP1 block 1.0%, PLK1 PBD inh -4.6%, VDR inhibitor -6.3% and GCN5L2 inh -2.8%.
Screening CCOc1ccc(CNC(=O)c2cnc3sc(N4CCCCCC4)nn3c2=O)cc1OC returned TDP1 cell noCPT -26.6%, DT40 TDP1 CPT -16.8%, TDP1 block 7.1%, VDR inhibitor 9.4% and GCN5L2 inh -3.1%.
Screening O=C(Nc1ccc2c(c1)N(C1CCCC1)C(=O)c1ccccc1S2)c1ccc(F)cc1 returned TDP1 cell noCPT inconclusive, DT40 TDP1 CPT 23.1µM*, TDP1 block 5.4%, VDR inhibitor 20.4% and GCN5L2 inh -14.6%.
For O=C(c1ccncc1)N1CCN(c2cc(-c3ccccc3)nc3cc(-c4cccc(Cl)c4)nn23)CC1 the results were TDP1 cell noCPT 7.31µM*, DT40 TDP1 CPT 11.6µM* and PLK1 PBD inh -5.1%.
Screening CC(C)c1c(C(=O)NCC(C)(C)N2CCOCC2)cnn1-c1nccc(-c2ccccc2F)n1 returned TDP1 cell noCPT inconclusive and DT40 TDP1 CPT -13.9%[9.04 µM].
